# Measured values: PubChem BioAssay (NCI)
# This is part of a sample that, as a whole, favours compounds with a hit. Of some 83,000 tested, about 20% had one in any assay.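 Compound tested at a single concentration for 48 hours in 96-well plates; a percent growth value below 10 was scored as active.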 A number with no mark means an inactive call. Calls of active or inactive are those of the source.
# What was measured:
# Assay in all cases: NCI-60 one-dose screen, 48 h (100 = growth as untreated, 0 = no growth, -100 = all killed)
# Details in all cases: 10 µM
# NCI-H23 lung = test system: NCI-H23 lung
# NCI-H226 lung = test system: NCI-H226 lung
# HOP-62 NSCLC = test system: HOP-62 NSCLC
# NCI-H460 lung = test system: NCI-H460 lung
# A549/ATCC NSCLC = test system: A549/ATCC NSCLC
# 786-0 renal = test system: 786-0 renal
# COLO 205 colon = test system: COLO 205 colon
# DU-145 prostate = test system: DU-145 prostate
# K-562 leukemia = test system: K-562 leukemia
# MALME-3M melanoma = test system: MALME-3M melanoma
# MDA-MB-231 breast = test system: MDA-MB-231 breast
# RXF 393 renal = test system: RXF 393 renal
# SF-268 CNS = test system: SF-268 CNS
# SF-295 CNS = test system: SF-295 CNS
# SF-539 CNS = test system: SF-539 CNS
# UACC-257 melanoma = test system: UACC-257 melanoma
# M14 melanoma = test system: M14 melanoma
# NCI-H522 lung = test system: NCI-H522 lung
# HOP-92 NSCLC = test system: HOP-92 NSCLC
Compound,growth (NCI-H23 lung),growth (NCI-H226 lung),growth (HOP-62 NSCLC),growth (NCI-H460 lung),growth (A549/ATCC NSCLC),growth (786-0 renal),growth (COLO 205 colon),growth (DU-145 prostate),growth (K-562 leukemia),growth (MALME-3M melanoma),growth (MDA-MB-231 breast),growth (RXF 393 renal),growth (SF-268 CNS),growth (SF-295 CNS),growth (SF-539 CNS),growth (UACC-257 melanoma),growth (M14 melanoma),growth (NCI-H522 lung),growth (HOP-92 NSCLC)
CCC(=O)Oc1ccc(OC)cc1,108%,105%,98%,104%,105%,105%,110%,98.3%,107%,89.1%,103%,116%,102%,118%,101%,108%,104%,,
CNS(=O)(=O)c1ccc(Cl)c(Cl)c1,110%,86.4%,,109%,104%,85.9%,114%,111%,99.5%,111%,98.2%,99.7%,96.1%,101%,91.7%,124%,98.5%,97.8%,
O=C(O)c1ccnc(Br)c1,97.8%,92.6%,,104%,102%,102%,107%,111%,109%,107%,115%,106%,107%,100%,97.5%,104%,107%,105%,96.9%
Cc1cc(C)c(CC(=O)O)c(C)c1,100%,99.8%,107%,105%,104%,,108%,101%,95.2%,97.8%,120%,123%,98.6%,102%,108%,106%,98.9%,,90.5%
Oc1ccc(Cc2ccccc2)c2cccnc12,7.91% (active),75.7%,18.3%,0.164% (active),16.2%,-1.42% (active),96.5%,28.9%,13.3%,-0.436% (active),31%,14.6%,20%,32.4%,11.8%,1.27% (active),-29.8% (active),,-0.901% (active)
Cc1cc(C(C)(C)C)cc(C)c1Br,104%,111%,99.8%,103%,109%,,112%,121%,111%,135%,108%,113%,102%,103%,94.9%,105%,98.5%,,75.5%
CCOC(=O)c1coc(C(=O)OCC)c1C(=O)OCC,100%,111%,119%,111%,108%,108%,128%,116%,112%,116%,107%,123%,105%,102%,,112%,120%,128%,
Cc1ccccc1N=C(c1ccccc1)C1C(=O)c2ccccc2C1=O,87.6%,90.4%,98.8%,101%,,88.6%,103%,,61.8%,,98.7%,,88.1%,93.6%,77.8%,96%,78%,59%,72.7%
O=C1C=CC(=O)N1c1ccc(I)cc1Cl,100%,108%,90.7%,109%,46%,97%,113%,110%,114%,,107%,110%,126%,,97.1%,-2.76% (active),95.1%,-29.7% (active),
O=C(CCl)Nc1ccc2c(c1)C(=O)c1ccc(NC(=O)CCl)cc1C2=O,-68.7% (active),-11.6% (active),-64.7% (active),-45.9% (active),0.12% (active),-66.9% (active),-50.8% (active),-55.7% (active),-14.9% (active),,-48.2% (active),-86% (active),-66.6% (active),-22.6% (active),-92.2% (active),-12.2% (active),-55.5% (active),-65.2% (active),
OCc1ccc(-c2ccc(-c3ccc(CO)s3)o2)s1,47.5%,-23.9% (active),67.1%,-4.49% (active),19.8%,30.2%,13.1%,6.59% (active),-3.52% (active),78.1%,98.8%,57%,73.4%,13.6%,43.8%,32.5%,87.6%,25.9%,
CC(=O)OCC1CCCO1 (stereo unspecified),106%,100%,95.1%,91.5%,,93.5%,102%,109%,94.5%,99.2%,103%,103%,107%,101%,114%,,110%,91%,97.4%
CCC(C)(O)c1ccc(C)cc1 (stereo unspecified),103%,103%,98.1%,105%,111%,109%,,106%,116%,119%,107%,113%,92.9%,109%,103%,105%,,109%,103%
O=C(CCNNC(=O)c1ccncc1)NCc1ccccc1,95.8%,90.7%,98.3%,102%,104%,107%,,,,110%,60.9%,93.8%,95.8%,105%,95.4%,110%,103%,58.2%,97.8%
Nc1ncnc2[nH]ncc12,17.7%,34.8%,20.9%,12.3%,23%,,10.8%,2.47% (active),13%,21.3%,5.28% (active),14.9%,29.9%,21%,35.6%,16.3%,,,-21.4% (active)
O=c1cc(-c2ccccc2)nc2cc(-c3ccco3)[nH]n12,96.5%,102%,88.3%,104%,56.7%,111%,95.6%,115%,42.8%,84.2%,98.8%,100%,93.8%,110%,81.8%,43.8%,77.8%,71.8%,
O=C(O)/C=C/c1ccc2c(c1)CCC2,113%,105%,94.6%,103%,106%,101%,105%,118%,86.9%,121%,118%,106%,116%,98.9%,106%,97.8%,106%,,
CN(C)Cc1cc(C(C)(C)CC(C)(C)C)ccc1O,91%,91.2%,,100%,111%,92.9%,97.1%,126%,108%,100%,96.9%,138%,106%,95.6%,90.8%,112%,98%,68.4%,77.1%
